Sampled rows, rich in hits. Any-hit rate of the full collection: about 6%.
D1 antag: Antagonist of Human D 1 Dopamine Receptor: qHTS; D(1A) dopamine receptor (Homo sapiens), P21728; HEK293 TREx D1 cells, calcium flux, dopamine EC80; hits give low values; activity change, negative = inhibition, % at 10 µM; 360,000 tested, 3.2% active; in the data active = activity change below about -30%; also: % is scaled to controls: 0 for no effect and ±100 for the full control effect
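Kinetic fluorescence of a calcium dye serves as the read-out. D1-expressing Hek293 Trex cells, induced overnight at 30 C, are exposed to compound for 180 s before an EC80 dopamine addition, then read 180 s further.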
D1 PAM: Potentiators of Human D1 Dopamine Receptor: qHTS; D(1A) dopamine receptor (Homo sapiens), P21728; HEK293 TREx D1 cells, calcium flux, dopamine EC20 potentiation; potentiation, % at 10 µM; 360,000 tested, 0.036% active; AID 504651, 2011; in the data active = potentiation above about 30%; also: 0% is about no effect
D1 ag: Allosteric Agonists of the Human D1 Dopamine Receptor: qHTS; 360,000 tested, 1% active; AID 504660, 2011; activation, % at 2 µM; HEK293 T-REx D1 cells, calcium flux, agonist mode; in the data active = activation above about 30%; also: 0% is about no effect
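Tetracycline-induced HEK293 TREx D1 cells, force-coupled to calcium signalling, were dye-loaded with a no-wash calcium kit. Compound was pin-added after a 10 s baseline. Fluorescence was read kinetically at 1 cycle/s for 180 s, with calcium rises flagged as agonism.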
DRD3 agonist: qHTS of D3 Dopamine Receptor Agonist: qHTS; 410,000 tested, 0.58% active; D(3) dopamine receptor (Homo sapiens), P35462; max activation, %; D3R DiscoveRx beta-arrestin cells, luminescence, 90 min; in the data active = max activation above about 30%; also: 0% is about no effect
Target sequence (P35462 whole entry, looked up): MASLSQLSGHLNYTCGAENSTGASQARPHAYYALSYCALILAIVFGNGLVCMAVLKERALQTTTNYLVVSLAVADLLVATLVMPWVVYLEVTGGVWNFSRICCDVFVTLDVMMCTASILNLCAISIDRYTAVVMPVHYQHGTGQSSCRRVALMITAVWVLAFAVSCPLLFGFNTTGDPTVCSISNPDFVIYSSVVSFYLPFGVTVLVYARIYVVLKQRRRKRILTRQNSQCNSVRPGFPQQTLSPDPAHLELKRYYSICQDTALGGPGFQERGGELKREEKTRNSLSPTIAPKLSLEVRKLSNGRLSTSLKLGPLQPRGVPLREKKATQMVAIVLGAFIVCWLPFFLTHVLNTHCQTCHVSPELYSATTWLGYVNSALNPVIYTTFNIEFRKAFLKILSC
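Agonist-mode cell screen: cells plated at 1500/well and incubated overnight at 37 °C, then exposed to library compounds for 90 min at 37 °C. Detection reagent was added for 30–60 min at room temperature, and luminescence was read.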
D3 antag: qHTS of D3 Dopamine Receptor Antagonist: qHTS | D(3) dopamine receptor (Homo sapiens), P35462 | D3R cells, DiscoveRx beta-arrestin luminescence, antagonist mode; hits give low values | max response, negative = inhibition, % | 360,000 tested, 2.5% active; in the data active = max response below about -50%; inconclusive = no clear call, values can overlap the other calls; also: % is scaled to controls: 0 for no effect and ±100 for the full control effect
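Cells plated overnight at 1500 cells/well, then exposed to library compounds with dopamine controls for 90 minutes at 37 degrees C. DiscoveRx reagent added for 30–60 minutes at room temperature; luminescence read, quantitative HTS format.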
Active calls of the source: *; ? = inconclusive; . = no result shown.

SMILES | D1 antag | D1 PAM | D1 ag | DRD3 agonist | D3 antag
COc1cc(CN2CCc3ccc(NC(=O)CCc4ccccc4OC)cc3C2)ccc1O | -10 | -8 | 10 | -14 | -62*
Cc1ccc(Cn2c(CNC(=O)c3cccc(C)c3)nc3ccccc32)cc1 | 2 | -3 | 9 | -19 | .
COc1ccc(C(=O)NCC(c2cccnc2)N2CCc3ccccc3C2)cc1OC (stereo not drawn) | 6 | -2 | 7 | -10 | .
Nc1[nH]n2c(=O)cc(-c3ccccc3)nc2c1N=Nc1ccccc1 | -38* | -15 | 2 | 3 | 7
COc1ccc(-c2csc(NCCn3c(C)nc4cc(C(F)(F)F)ccc43)n2)cc1 | . | . | . | 37* | 73
N#Cc1ccccc1COC(=O)c1ccc2c(c1)OCO2 | -42* | -2 | 3 | 2 | 14
O=C(Nc1nc2c(s1)CCCC2)c1ccc(Br)s1 | -2 | -1 | 2 | -26 | -67*
COc1cccc(-c2csc(N3CCN(C(=O)Nc4ccc(Cl)cc4)CC3)n2)c1 | -27 | -3 | 7 | 1 | 35
O=C(CN1CCOCC1)Nc1ccc(Cl)c(Cl)c1 | -1 | 0 | 3 | 1 | 6
Cc1ccc(CN2CCN(Cc3cccc4c3OCO4)CC2CCO)cc1 (stereo not drawn) | -2 | 5 | 4 | -28 | -94*
COc1ccc(-c2[nH]ncc2/C=N/NC(=O)c2ccc(Br)cc2)c(OC)c1 | 1 | -11 | 1 | -38 | -66*
O=C(NC1CCCC1)C(c1ccc(Cl)cc1)N1CCOCC1 (stereo not drawn) | 8 | 2 | -2 | 1 | 9
O=C(Nc1ccc(Cc2ccncc2)cc1)c1ccc(S(=O)(=O)N2CCOCC2)cc1 | -41* | -3 | 16 | -1 | 10
CCOC(=O)c1oc2ccc(S(=O)(=O)Nc3ccc4c(c3)n(C)c(=O)n4C)cc2c1C | 8 | -5 | -1 | 32* | 9
Cc1ccc(CN2CCC(C)(Oc3ccc(Cl)cc3)C2)cc1 (stereo not drawn) | . | . | . | -15 | -95*
O=[N+]([O-])c1ccc(O)c(C=NN2CCCCC2)c1 | . | . | . | -22 | -76*
COCOc1cccc(CN2CCC(C)(Oc3cccc(C#N)c3)C2)c1 (stereo not drawn) | . | . | . | -18 | -50*
COc1ccc2c3c([nH]c2c1)[C@H]1C[C@H]2[C@H](C[C@@H](O)[C@H](OC)[C@H]2C(=O)O)CN1CC3 | -3 | -2 | -1 | 2 | -2
COc1cnc(-c2ccccn2)nc1Sc1c(Cl)cccc1Cl | 15 | 4 | 2 | -9 | -65*
COc1ccc(N2CCN(C(=O)CN=C3NS(=O)(=O)C(c4ccc(C)cc4)=C3C)CC2)cc1 | -15 | -5 | 1 | -8 | -79*
CC(=O)c1c(C)oc2ccc(N(C(=O)c3ccncc3)S(=O)(=O)c3ccc(C)cc3C)cc12 | 9 | 10 | 8 | 4 | .
COc1ccc(OC)c(-c2cc(C(=O)Nc3cccc(Cl)c3C)no2)c1 | -40* | 1 | 9 | 5 | .
COc1ccc(C2=CC(c3ccc(F)cc3)n3nnnc3N2)cc1 (stereo not drawn) | -8 | -6 | 0 | -3 | -22
O=C(c1ccccc1)c1ccc(OCC(O)CN2CCCCC2)cc1 (stereo not drawn) | -7 | -2 | 7 | 2 | -67*
Cc1cccc(CN2CCN(C(=O)c3ccccc3F)CC2)c1 | -14 | -3 | 3 | 0 | -78*
SMILES | D1 antag | D1 PAM | D1 ag | DRD3 agonist | D3 antag
CCn1ncc(S(=O)(=O)Nc2cccnc2)c1C | -41* | -10 | 2 | -7 | -9
O=C(CCOc1ccccc1)Nc1ccnn1C1CCN(CCc2ccccc2)CC1 | 13 | 8 | 5 | -18 | -52*
Cn1c(=O)oc2cc(S(=O)(=O)Nc3cccc([N+](=O)[O-])c3)ccc21 | -7 | -6 | 4 | -28 | -88*
Cc1ccc(CN2CCC(CNC(=O)c3ccc(NC(=O)C4=CSCCO4)cc3)CC2)cc1 | -30* | -6 | 11 | -10 | 4
COc1cc(NS(=O)(=O)c2ccc(NC(=S)NC(=O)/C=C/c3ccc(F)cc3)cc2)ncn1 | -9 | -3 | 0 | 2 | -18
C#Cc1ccccc1OCCCN1CCC(C(O)(c2ccccc2)c2ccccc2)CC1 | . | . | . | -14 | ?
O=C(NCCc1ccc(Cl)cc1)Nc1ccc(Cl)cc1 | -34* | -2 | 7 | -18 | -3
S=C(Nc1ccc(Br)cc1Cl)N1CCCC1 | 1 | 0 | 4 | 14 | 11
Clc1ccc(CCNc2ncnc3nc[nH]c23)cc1 | -35* | -5 | 19 | 1 | 3
O=C(Nc1ccc(S(=O)(=O)N2CCOCC2)cc1)c1ccc(Cl)cc1 | -40* | -6 | 5 | 0 | -22
CCOc1cccc(C(=O)N2CCC(c3nc4ccccc4s3)CC2)c1 | -36* | -2 | 0 | 4 | .
COc1ccc(NC(=O)Cn2cc(S(=O)(=O)c3ccccc3)c(=O)c3cc4c(cc32)OCO4)cc1 | -47* | -4 | 4 | 5 | .
O=C(C/C=N\OCc1ccc([N+](=O)[O-])cc1)Nc1ccc(Cl)cc1 | -30* | -7 | 19 | -8 | -26
CC(C)C(NS(=O)(=O)c1ccc2c(c1)oc(=O)n2C)C(=O)NCc1ccccc1 (stereo not drawn) | 8 | -3 | -1 | 3 | .
CC1CCN(S(=O)(=O)c2ccc3c(c2)oc(=O)n3CC(=O)N2CCc3ccccc3C2)CC1 | -65* | . | 0 | -6 | ?
CCOc1nc(-c2ccc(Cl)cc2)nc2ccccc12 | 14 | -3 | 4 | 4 | 9
CC(C)Oc1ccc(CNC(=O)c2ccc3nc(C(C)C)oc3c2)cc1 | -18 | -1 | 10 | 9 | .
Cc1c2cnn(CC(=O)Nc3c(F)c(F)cc(F)c3F)c(=O)c2c(C)n1Cc1ccc(F)cc1 | 4 | 3 | 3 | . | .
Cc1cccc(N2CCN(c3ncnc4onc(C)c34)CC2C)c1 (stereo not drawn) | -27 | -6 | 17 | 4 | .
Oc1ccc(CN2CCC(Cc3ccccc3)CC2)c2cccnc12 | 10 | -10 | -2 | -21 | -88*
Cc1ccc(N2CCN(CC(O)COc3ccccc3)CC2)cc1 (stereo not drawn) | 1 | -1 | 2 | -17 | -54*
CN(C)c1cc[n+](CC(=O)Nc2cc(C(F)(F)F)ccc2Cl)cc1 | 7 | -2 | 2 | -28 | -59*
Cc1cc(=O)oc2cc(OCC(=O)N3CCCc4ccccc43)ccc12 | -35* | -8 | 2 | 0 | 23

Source: PubChem
